Only some compounds are listed: those with a hit (about 7.8% of all), similar ones and a draw of the others.
Lassa entry inh – qHTS for Inhibitors of binding or entry into cells for Lassa Virus; Potency, µM (top dose mostly 37.9 µM), without a hit: top-dose activity change, negative = inhibition, hits mostly inhibitors; 300,000 tested, 1.2% active; Lassa virus pseudotype entry inhibition, cell reporter; AID 540256, 2011; calls by dose curve; tested in HEK293 cells; further: potency means the concentration at half of the fitted maximal effect; nearly all actives have a fitted effect of over 50% in size
VACV Venus inh – qHTS for Stage-Specific Inhibitors of Vaccinia Orthopoxvirus: Venus Reporter Primary qHTS | Vaccinia virus Venus reporter expression, fluorescence | Potency, µM (highest dose often 36.5 µM), for inactives: at the top dose activity change, negative = inhibition, most hits filed as inhibitors | 330,000 tested, 0.46% active; calls by dose curve; tested in A549 cells; further: potency means the concentration at half of the fitted maximal effect; nearly all actives have a fitted effect of over 30% in size
MARV entry inh – qHTS for inhibitors of binding or entry into cells for Marburg Virus; Marburg virus pseudotyped entry inhibition, cell reporter; Potency, µM (doses to about 37.8 µM), for the others: at the highest dose activity change, negative = inhibition, usual class: inhibitors; 300,000 tested, 1.8% active; AID 540276, 2011; calls by dose curve; tested in HEK293 cells; further: potency means the concentration at half of the fitted maximal effect
Vaccinia mCherry – qHTS for Stage-Specific Inhibitors of Vaccinia Orthopoxvirus: mCherry Reporter Primary qHTS; Vaccinia virus mCherry reporter infection, fluorescence; Potency, µM (top dose mostly 36.5 µM), for inactives: at the highest dose activity change, negative = inhibition, actives largely listed as inhibitors; 310,000 tested, 0.63% active; AID 720579, 2013; calls by dose curve; tested in A549 cells; further: potency means the concentration at half of the fitted maximal effect; nearly all actives have a fitted effect of over 35% in size
HCV inhibitor – qHTS Assay for Inhibitors of Hepatitis C Virus (HCV); AID 651820, 2012; Potency, µM (series often up to 41.8 µM), inactives show top-dose activity change, negative = inhibition, hits mostly inhibitors; Huh7.5.1 HCVcc-Cre infection, luciferase reporter, 44 h; 340,000 tested, 3.4% active; active means well fitted inhibition curve with a large enough effect; inconclusive means small, poorly fitted or top-dose-only effect, or another doubt; inactive means no such curve, though single readings can be large or run the other way; further: potency means the concentration at half of the fitted maximal effect
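Cells seeded at 1,000/well and cultured 4 h, then compounds added followed by HCVcc-Cre virus (~0.5 moi). After 44 h further culture, luciferase substrate was added, plates held 15 min at room temperature, and luminescence read for 15 sec.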
HCMV antiviral – qHTS Assay for inhibitors of the human cytomegalovirus (HCMV). activity change, negative = inhibition, % at 57.5 µM. HFF cells, HCMV-luciferase reporter, 72 h; stronger effect = lower value. 410,000 tested, 4.5% active; in the data active means activity change below about -60%; inconclusive means no clear call, values can overlap the other calls; inactive means above about -39%
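HFF cells seeded 16 h at 37C, treated with compounds, infected with luciferase-reporter HCMV at MOI 1 PFU/cell; luciferase read at 72 h post infection, normalized to buffer-only and Salinomycin controls.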
Starred values were filed as active, the others as inactive; i = inactive; ? = inconclusive; . = no result given; [ ] = remark or other dose. On the % scale 0 is the no-effect control and ±100 the full control effect.

SMILES | Lassa entry inh | VACV Venus inh | MARV entry inh | Vaccinia mCherry | HCV inhibitor | HCMV antiviral
COc1ccc(NC(=O)CSc2ccc3ccccc3c2)cc1S(=O)(=O)N1CCCCC1 | ? | ? | ? | -23.2% | 5.01µM* | -81.6*
COC(=O)c1[nH]c2cc(OC)c(OC)cc2c1/C=N/Nc1ccccc1 | . | . | . | . | 10µM* | 100.3
Cc1ccc(C)c(N2CCN(C(=O)C3CCN(S(=O)(=O)c4c(C)noc4C)CC3)CC2)c1 | . | . | 1.9% | . | ? | -68.4*
Cc1ccc2c(c1)CN(CCNC(=O)c1cc3ccccc3oc1=O)CC(C)O2 (configuration not stated) | . | 0.6% | . | -7.2% | . | .
Cn1c2ccccc2c2cc(C(=O)N3CCOc4ccc(C(C)(O)CCn5cccn5)cc4C3)ccc21 (configuration not stated) | . | -13.3% | . | -12.6% | . | .
CC(=O)Nc1cccc(NC(=O)c2cccc(S(=O)(=O)N3CCN(Cc4ccccc4)CC3)c2)c1 | 8.9% | -12.6% | 6.1% | -18.2% | ? | -14.2
[N-]=[N+]=NC1C[C@H](n2ccc(=O)[nH]c2=O)O[C@@H]1CO (some centres not stated) | -9.5% | -7.1% | -2.8% | -9.6% | 2.6%[8.37 µM] | -65.8*
Cc1c2cnn(CC(=O)N3CCOCC3)c(=O)c2c(C)n1Cc1ccc(F)cc1 | . | . | . | . | . | -5.4
O=C1Nc2ccc(-c3cccnc3)cc2C1=Cc1cc(Br)c(O)c(Br)c1 | 12.5µM* | . | . | . | . | .
Cn1cc(CN2CCCC(CNC(=O)c3ccc4c(c3)OCO4)C2)c2ccccc21 (configuration not stated) | 17.6%[46.1 µM] | -18.8% | 7.94µM* | -3.3% | -11.3% | 51.8
CCn1nc(C)c(/C=C/C(=O)Nc2ccc(C)cc2C)c1C | ? | -20.1% | -0.2% | i | -28.0% | -72.7*
Cc1c(C(=O)NCCCc2ccncc2)cnn1-c1ncc2c(n1)-c1ccccc1CC2 | . | ? | . | -1.8% | . | .
Clc1ccc2c(c1)-c1c(cnc3cc(-c4ccccc4)nn13)CO2 | 8.6%[46.1 µM] | 6.0% | 8.7%[46.1 µM] | -4.0% | . | 9.6
CCc1noc(C)c1C(=O)N1CCN(c2ccc([N+](=O)[O-])cc2)CC1 | . | -16.3% | . | -10.3% | . | 38.1
CCN(CC)S(=O)(=O)c1ccc(C(=O)Nc2ccc(Cc3ccncc3)cc2)cc1 | ? | -23.2% | ? | i | 3.16µM* | -86.8*
Cc1ccnc2c1ccc1c(C)ccnc12 | . | . | . | . | 5.62µM* | .
Cc1cccc(CN2CCN(c3ccc(Cl)cc3)CC2)c1 | . | -5.2% | . | -8.2% | -13.5% | 23.7
CCC1CCCCN1S(=O)(=O)c1ccc(NC(=O)c2nc(S(C)(=O)=O)ncc2Cl)cc1 (configuration not stated) | ? | ? | 8.91µM* | ? | ? | -112.8*
CCN(CC)S(=O)(=O)c1ccc(C(=O)Nc2nc3c(Cl)cc(Cl)cc3s2)cc1 | ? | ? | . | ? | . | 3.8
CNC(=S)/N=C/NOCc1ccc(Cl)cc1Cl | ? | -13.1% | ? | -24.7% | ? | -78.2*
COc1ccc(C(=O)/C=C2/C(=O)Nc3ccccc32)c(OC)c1 | ? | ? | ? | ? | ? | -100.1*
COc1cc(/C=C/C(=O)O)cc(Br)c1O | -11.8% | -7.2% | 2.3%[46.1 µM] | i | 15.9% | -32.2
Fc1ccc(C2c3cccn3CCN2C(=S)Nc2cccc(Br)c2)cc1 (configuration not stated) | -61.0% | -19.2% | -5.4% | ? | 10µM* | -26.2
Cc1ccc(NC(=O)Cn2cc(S(=O)(=O)N3CCN(c4ccccc4F)CC3)c3ccccc3c2=O)cc1F | -2.1%[46.1 µM] | -6.4% | ? | -13.8% | . | 13.8
Cc1nn(C(C)C(=O)Nc2ccccc2Cl)c(=O)c2nn(-c3ccccc3)c(C)c12 (configuration not stated) | ? | -15.9% | ? | -4.5% | -2.0% | -61.6*
SMILES | Lassa entry inh | VACV Venus inh | MARV entry inh | Vaccinia mCherry | HCV inhibitor | HCMV antiviral
COC(=O)C1=C(C(=O)OC)[C@@H]2N(C)c3ccccc3[C@@]23CCC(=O)N(Cc2ccc(OC)cc2)C3=N1 | . | . | -9.4%[14.2 µM] | . | . | .
CC(=O)Nc1ccc(C(=O)NNS(=O)(=O)c2ccc(C)cc2)cc1 | -23.9% | -6.4% | -5.8%[46.1 µM] | i | 6.9% | ?
C#CC[N+](C)(C)CCCCCCCCCC | -29.1% | 14.1µM* | -16.6% | 15.8µM* | ? | -98.1*
Cc1ncc2c(c1CNC(=O)c1cncs1)CCN(C(=O)c1cc(F)c(F)cc1F)C2 | . | -24.6% | . | i | . | .
O=S(=O)(NCCc1csc2nc(-c3ccccc3)nn12)c1ccc(Oc2ccccc2)cc1 | ? | -25.8% | . | -22.3% | . | -67.0*
C=C(Br)CO[C@@H]1C=C[C@@H](c2ccccc2)O[C@@H]1COC | . | . | 8.9%[14.2 µM] | . | . | .
Cc1cccc(NC(=S)N2CCN(c3ccccn3)CC2)c1 | . | . | . | . | -10.0% | -7.2
O=C(CCSCc1ccccc1Cl)NCc1ccc(F)cc1Cl | 3.8%[46.1 µM] | -2.4% | . | -5.2% | . | -10.3
CN(c1ccccc1)S(=O)(=O)c1cccc(NC(=O)c2nn(C)c(=O)c3ccccc23)c1 | . | . | . | . | 4.47µM* | -25.5
COc1ccc(-c2nc3sc(CCNS(=O)(=O)c4ccccc4)c(C)n3n2)cc1 | -29.8%[46.1 µM] | -18.6% | . | -19.1% | . | ?
Cc1cccc(C)c1Nc1nnc(SCC(=O)NC(=O)c2cccn2C)s1 | 15.9% | ? | -0.3% | -16.0% | 7.1% | 20.0
Cc1cccc(OCC(=O)Nc2ccc(S(=O)(=O)N(Cc3ccccc3)c3ccccc3)cc2)c1 | -5.1%[46.1 µM] | -10.2% | 2.0%[46.1 µM] | -23.4% | . | 10.7
Cc1ccc(-n2nc3c(N4CCCC(C(=O)NCc5ccc(Cl)cc5)C4)nnc(C)c3c2C)cc1 (configuration not stated) | 8.9%[46.1 µM] | -16.6% | . | -7.8% | . | 8.4
Cc1ccc(S(=O)(=O)/N=C2\C=C(NS(=O)(=O)c3ccccc3)C(=O)c3ccccc32)c(C)c1 | -15.3% | 11.6% | -0.3%[46.1 µM] | ? | -1.0% | -90.6*
Nc1nc(NCCc2ccccc2)c2[nH]cnc2n1 | . | -20.4% | . | -10.5% | . | .
Cc1cc2c(cc1Cl)N(C(=O)Nc1ccnc3ccccc13)CC2 | -6.2% | . | ? | . | . | .
S=C(NCc1cccnc1)Nc1ccc(Oc2ccccc2)cc1 | . | . | . | . | ? | -70.8*

Screening results (PubChem)
